This is an account of results in PubChem BioAssay (NCATS).

In the assay the target is Furin (Homo sapiens) (UniProt P09958). In words: Furin counterscreen qHTS for Zika virus inhibitors (AID 1347149). Also: nearly all actives have a fitted effect of over 70% in size. In outline:
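Fluorogenic cleavage of BOC-RVRR-AMC (2 microM final, Km ~15 µM) was monitored (ex 340, em 450 nm) at 37C after 15 min RT preincubation of 5 nM furin with compounds in HEPES pH 7.0 buffer with CaCl2 and Triton X-100. Percent inhibition was fitted to a 4-parameter Hill curve.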

Records with an inconclusive call do not appear. Active and inactive are the calls of the source. Calls follow the shape of the dose curve; as a rule, active = well fitted inhibition curve with a large enough effect; inconclusive = small, poorly fitted or top-dose-only effect; inactive = no such curve, though single readings can be large or run the other way.
Potency is read from the fitted curve at half-maximal effect.

Chain of Furin (Homo sapiens) (P09958 whole entry, looked up): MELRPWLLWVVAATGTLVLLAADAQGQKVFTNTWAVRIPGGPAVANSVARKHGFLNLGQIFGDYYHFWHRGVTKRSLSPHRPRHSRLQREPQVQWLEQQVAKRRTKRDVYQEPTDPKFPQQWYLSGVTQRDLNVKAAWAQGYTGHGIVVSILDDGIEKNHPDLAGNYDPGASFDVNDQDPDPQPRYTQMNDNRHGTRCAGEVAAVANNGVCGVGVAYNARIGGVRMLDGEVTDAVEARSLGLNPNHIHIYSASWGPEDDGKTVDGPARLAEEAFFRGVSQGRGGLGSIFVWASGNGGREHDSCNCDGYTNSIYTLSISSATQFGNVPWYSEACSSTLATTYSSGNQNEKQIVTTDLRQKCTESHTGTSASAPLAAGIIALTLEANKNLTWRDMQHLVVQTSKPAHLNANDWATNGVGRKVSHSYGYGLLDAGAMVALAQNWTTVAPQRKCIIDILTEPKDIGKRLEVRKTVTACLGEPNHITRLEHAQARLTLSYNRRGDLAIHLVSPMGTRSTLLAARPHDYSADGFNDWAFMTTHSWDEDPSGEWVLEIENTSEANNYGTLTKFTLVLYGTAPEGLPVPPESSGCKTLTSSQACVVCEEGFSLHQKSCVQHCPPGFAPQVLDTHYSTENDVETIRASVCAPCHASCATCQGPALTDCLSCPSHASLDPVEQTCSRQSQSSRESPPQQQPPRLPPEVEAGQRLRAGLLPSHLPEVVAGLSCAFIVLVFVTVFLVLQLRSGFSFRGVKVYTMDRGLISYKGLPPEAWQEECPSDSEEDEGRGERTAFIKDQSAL

In the case of `CCCCCCCCCC(=O)N[C@H](CCCN=C(N)N)C(=O)N[C@@H](C(=O)N[C@H](CCCCN)C(=O)N[C@@H](CCCN=C(N)N)C(=O)CCl)C(C)C`, the Potency was 89.1 nM (active).
